Experimental findings from PubChem BioAssay (EPA / NIEHS) are described below.

Results filed as inconclusive are left out. Calls of active or inactive are those of the source. Rule for the calls: active = hit-call score of the fitted dose curve at least 0.9, where 1 is the maximum; inconclusive = response in the unintended direction; inactive = score below 0.9.

Sequence of Oxysterols receptor LXR-alpha (Homo sapiens) (Q13133 whole entry, looked up): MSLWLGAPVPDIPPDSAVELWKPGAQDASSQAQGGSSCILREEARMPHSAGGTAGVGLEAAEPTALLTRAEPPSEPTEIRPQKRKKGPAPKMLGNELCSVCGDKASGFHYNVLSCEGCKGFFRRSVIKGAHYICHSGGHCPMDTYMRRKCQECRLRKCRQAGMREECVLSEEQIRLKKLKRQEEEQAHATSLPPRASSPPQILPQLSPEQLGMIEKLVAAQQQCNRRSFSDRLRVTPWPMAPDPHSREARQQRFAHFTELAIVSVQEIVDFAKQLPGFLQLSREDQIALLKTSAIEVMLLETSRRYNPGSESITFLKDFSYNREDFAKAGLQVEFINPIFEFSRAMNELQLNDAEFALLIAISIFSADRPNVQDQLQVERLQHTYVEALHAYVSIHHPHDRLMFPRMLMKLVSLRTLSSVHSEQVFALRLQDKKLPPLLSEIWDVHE

This test deals with Oxysterols receptor LXR-alpha (Homo sapiens) (UniProt Q13133). Briefly: ATG_LXRa_TRANS: Attagene TRANS-FACTORIAL HepG2 Assay for human Liver X Receptor alpha (LXRa) (AID 2282980). The following applies: HepG2 Attagene TRANS reporter, LXRa transactivation. The method, then:
ATG_TRANS is a cell-based, multiplexed-readout assay that uses HepG2, a human liver cell line, with measurements taken at 24 hours after chemical dosing in a 24-well plate.ATG_LXRa_TRANS is one of 30 assay component(s) measured or calculated from the ATG_TRANS assay. It is designed to make measurements of mRNA induction, a form of inducible reporter, as detected with fluorescence intensity signals by Reverse transcription polymerase chain reaction (RT-PCR) and Capillary electrophoresis technology.Data from the assay component ATG_LXRa_TRANS was analyzed into 1 assay endpoint. This assay endpoint, ATG_LXRa_TRANS, was analyzed in the positive analysis fitting direction relative to DMSO as the negative control and baseline of activity. Using a type of inducible reporter, measures of mRNA for gain-of-signal activity can be used to understand the reporter gene at the transcription factor-level as they relate to the gene NR1H3. Furthermore, this assay endpoint can be referred to as a primary readout, because this assay has produced multiple assay endpoints where this one serves a reporter gene function. To generalize the intended target to other relatable targets, this assay endpoint is annotated to the nuclear receptor intended target family, where the subfamily is non-steroidal.
Human liver HepG2 cells are transiently transfected with multiple reporter transcription units (MRTUs) in 6-well plates using FuGene 6 reagent (Roche; 3 ml FuGene/1 mg DNA). The MRTU constructs are regulated by a cis-regulating element (promoter). […] A major difference between the CIS and TRANS system is that in CIS activities of endogenous TFs are measured, whereas the TRANS assay evaluates changes in activities of exogenous, chimeric NR-Gal4 proteins. […] At the end of 24 hour incubation, total RNA was isolated using TriZol reagent (Invitrogen). The isolated RNA is then reverse-transcribed using oligo(dT) primer and Mo-MLV reverse transcriptase (Invitrogen) with DNAse I (Ambion) treatment for 30 min. The one-tenth of the produced cDNA was amplified by PCR using Taq DNA polymerase (Invitrogen) and two reporter sequence-specific primers. The PCR products were fluorescently labeled by primer extension with 6-arboxyfluorescein (6-FAM) 5'-labeled reporter sequence-specific primer (2 min at 95 C, 20 s at 68 C and 10 min at 72 C) and these products were digested with 5U of HpaI (New England Biolabs) for 2h at 37 C. The fragments were purified using Qiaquick PCR columns (Qiagen), analyzed on an ABI 3130xL genetic analyzer (Applied Biosystems) with peak positions identified by using a set of X-rhodamine (ROX)-labeled MapMarker1000 molecular weight standards (BioVentures). The raw capillary electrophoresis data was processed using Attagraph software (Attagene).
With `O=[N+]([O-])c1ccc(O)cc1`, the call was inactive.
Same read-out and setting: next, `O=C(/C=C/c1ccc(O)cc1)CC(=O)/C=C/c1ccc(O)cc1`: “inactive”; `CCCCCCC(=O)O`: “inactive”.
With `CC(C)CCCCCCOC(=O)CCCCC(=O)OCCCCCCC(C)C`, the outcome was inactive.
For the compound `CCCOc1sc(C(=O)N2CCC(c3cc(CN)ccc3F)CC2)c(C)c1Br`, the AC50 was 1.34 µM (active).
For the compound `CCOC(=O)CC(O)(CC(=O)OCC)C(=O)OCC`, the compound was classed as inactive.
Consider `O=C1OC2(c3ccccc31)c1cc(Br)c(O)c(Br)c1Oc1c2cc(Br)c(O)c1Br`, for which the result was inactive.
Same read-out and setting: to `O=C(O)c1ccccc1C(c1ccc(O)cc1)c1ccc(O)cc1` belongs “inactive”.
As to `FC(F)(I)C(F)(F)C(F)(F)C(F)(F)C(F)(F)C(F)(F)I`, the call was inactive.
`OC1CCCCC1`: the result was inactive.
The same measure, in the same setting: to `CCC(C)(C)C1CCC(O)CC1` (centres undefined) belongs “inactive”.
On the same count and under the same terms, next, `CN(C)C=O`: “inactive”; `ClC1=C(Cl)C(Cl)(Cl)C(Cl)=C1Cl`: “inactive”.
As to `CC(C)(C)c1cccc(C(C)(C)C)c1O`, the AC50 is 49.7 µM (active).
Take `OCCC(F)(F)C(F)(F)C(F)(F)C(F)(F)C(F)(F)C(F)(F)F`: the compound was classed as inactive.
For `CCCCC[C@H](O)CC(=O)CCc1ccc(O)c(OC)c1`, the result was inactive.
As to `COCC(C)O` (centres undefined), the outcome was inactive.
Regarding `Oc1cc2ccccc2c2ccccc12`, the outcome was inactive.
Turning to `CC(C)(C)c1ccc(O)c(C(C)(C)C)c1`, the AC50 was 5.26 µM (active).
For `OC1CCC(C2CCCCC2)CC1` (centres undefined), the result was inactive.
Turning to `CCN(CC)CCNc1ccc(CNC=O)c2sc3ccc(OC)cc3c(=O)c12`, the half-maximal activity concentration (AC50) was 1.26 µM (active).
Turning to `CCCOC(=O)c1ccc(O)cc1`, the compound was classed as inactive.
Take `O=C(OCCOCCOC(=O)c1ccccc1)c1ccccc1`: the compound was called inactive.
Consider `OCCC(F)(F)C(F)(F)C(F)(F)C(F)(F)C(F)(F)C(F)(F)C(F)(F)C(F)(F)F`, for which the outcome was inactive.
`CC(=O)NC1(c2cccc(F)c2)CCN(CC[C@@]2(c3ccc(Cl)c(Cl)c3)CN(c3ccccc3)C(=O)CO2)CC1`: the compound was called inactive.
Consider `NC(=O)N1C(=O)C(C(=O)c2cc(Cl)cs2)c2cc(F)c(Cl)cc21` (centres undefined), for which the compound was classed as inactive.
Same read-out and setting: next, `C[C@@H]1C[C@H]2[C@@H]3CCC4=CC(=O)C=C[C@]4(C)[C@@]3(F)[C@@H](O)C[C@]2(C)[C@@]1(O)C(=O)COP(=O)(O)O`: “inactive”; `CC(O)C(=O)O` (centres undefined): “inactive”.
The same measure, in the same setting: next, `Cc1ccc(S(=O)(=O)O)c(C)c1`: “inactive”; `CCCCCCCCCCCCc1ccccc1S(=O)(=O)O`: “inactive”.
The same measure, in the same setting: next, `CCc1ccc(CCOc2ccc(CC3SC(=O)NC3=O)cc2)nc1` (centres undefined): “inactive”; `CCC(=C(c1ccc(O)cc1)c1ccc(OCCN(C)C)cc1)c1ccccc1`: “inactive”.
Consider `CC1=C(/C=C/C(C)=C/C=C/C(C)=C/C(=O)O)C(C)(C)CCC1`, for which the call was inactive.
Consider `O=C(O)Cc1cc(I)c(Oc2cc(I)c(O)c(I)c2)c(I)c1`, for which the compound was classed as inactive.
As to `O=c1c(-c2ccc(O)cc2)coc2cc(O)ccc12`, the call was inactive.
For the compound `CC(C)(C)c1cc(C(C)(C)C)c(O)c(C(C)(C)C)c1`, the outcome was inactive.
Same read-out and setting: next, `CC(=O)CC(C)(C)O`: “inactive”; `CCCCC(CC)COC(=O)CCCCC(=O)OCC(CC)CCCC` (centres undefined): “inactive”; `N#C[C@@H]1CC(F)(F)CN1C(=O)CNC1CC2CCC(C1)N2c1ncccn1` (some centres undefined): “inactive”.
